# Assay results published in PMC7862700, “An all-to-all approach to the identification of sequence-specific readers for epigenetic DNA modifications on cytosine”.
# Columns and labels:
# Test in all cases: DAPPL (digital affinity profiling via proximity ligation, sequencing); 10 mM Tris-HCl pH 7.5, 50 mM NaCl, 1 mM DTT, 4% glycerol, room temperature, 30 min; GST-TFs on glutathione beads, 16-mer random dsDNA library, 0.1% formaldehyde crosslink after washing; high values mean tight binding
# FEV = biological target: T1, FEV (Homo sapiens, UniProt Q99581 1-238); settings: protein: recombinant; tags: N-terminal GST; dsDNA, one strand shown
# T1 sequence: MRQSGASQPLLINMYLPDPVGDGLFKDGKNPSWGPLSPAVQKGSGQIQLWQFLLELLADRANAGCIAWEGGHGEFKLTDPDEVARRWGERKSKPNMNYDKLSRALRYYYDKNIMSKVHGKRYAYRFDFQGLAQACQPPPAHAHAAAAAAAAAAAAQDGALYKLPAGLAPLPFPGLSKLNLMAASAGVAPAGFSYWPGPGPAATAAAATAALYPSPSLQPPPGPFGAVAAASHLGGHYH
# Summary of the method: (§1)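 Human transcription factors carrying a GST fusion were produced in yeast, bound to glutathione beads, tagged with DNA barcodes and pooled together with a tag-only sample. Each pool was held with 200 nmole of a random double-stranded 16-mer DNA library in Tris/NaCl/DTT/glycerol buffer for 30 min at room temperature, then washed, crosslinked in 0.1% formaldehyde, proximity-ligated with BsaI/T4 ligase (1 h, 37 °C), PCR-amplified and sequenced on an Illumina NextSeq500. Binding signal is the read frequency of each hexamer for a given factor divided by its frequency in the tag-only sample.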
# ETV5 = ETV5 (Homo sapiens, UniProt P41161 1-510); settings: protein: recombinant; tags: N-terminal GST; dsDNA, one strand shown
# Summary of the method: as §1
# HSF1 = HSF1 (Homo sapiens, UniProt Q00613 1-529); settings: protein: recombinant; tags: N-terminal GST; chain copies: 3; dsDNA, one strand shown
# Summary of the method: as §1
# SPIC = biological target: T2, SPIC (Homo sapiens, UniProt Q8N5J4 1-248); settings: protein: recombinant; tags: N-terminal GST; dsDNA, one strand shown
# T2 sequence: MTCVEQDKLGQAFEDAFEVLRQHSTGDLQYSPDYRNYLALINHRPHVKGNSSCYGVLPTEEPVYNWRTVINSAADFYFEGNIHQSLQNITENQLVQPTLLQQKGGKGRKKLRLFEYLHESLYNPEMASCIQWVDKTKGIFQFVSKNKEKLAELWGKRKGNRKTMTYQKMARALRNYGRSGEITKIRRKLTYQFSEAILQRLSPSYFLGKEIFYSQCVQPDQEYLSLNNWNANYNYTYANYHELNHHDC
# Summary of the method: as §1
# ELF4 = ELF4 (Homo sapiens, UniProt Q99607 1-663); settings: protein: recombinant; tags: N-terminal GST; dsDNA, one strand shown
# Summary of the method: as §1
# ELK4 = biological target: T3, ELK4 (Homo sapiens, UniProt P28324-2 1-405); settings: protein: recombinant; tags: N-terminal GST; dsDNA, one strand shown
# T3 sequence: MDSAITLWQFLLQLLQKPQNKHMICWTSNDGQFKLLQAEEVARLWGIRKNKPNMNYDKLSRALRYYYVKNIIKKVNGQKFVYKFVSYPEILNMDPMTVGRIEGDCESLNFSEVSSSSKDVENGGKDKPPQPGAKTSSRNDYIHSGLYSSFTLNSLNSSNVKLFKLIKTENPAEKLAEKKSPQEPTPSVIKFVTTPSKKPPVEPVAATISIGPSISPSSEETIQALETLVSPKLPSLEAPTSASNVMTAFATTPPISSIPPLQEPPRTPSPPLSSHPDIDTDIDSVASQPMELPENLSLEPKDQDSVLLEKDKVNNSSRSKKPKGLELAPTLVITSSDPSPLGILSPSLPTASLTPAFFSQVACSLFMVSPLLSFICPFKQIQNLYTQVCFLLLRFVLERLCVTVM
# Summary of the method: as §1
# ETV2 = biological target: T4, ETV2 (Homo sapiens, UniProt O00321 1-342); settings: protein: recombinant; tags: N-terminal GST; dsDNA, one strand shown
# T4 sequence: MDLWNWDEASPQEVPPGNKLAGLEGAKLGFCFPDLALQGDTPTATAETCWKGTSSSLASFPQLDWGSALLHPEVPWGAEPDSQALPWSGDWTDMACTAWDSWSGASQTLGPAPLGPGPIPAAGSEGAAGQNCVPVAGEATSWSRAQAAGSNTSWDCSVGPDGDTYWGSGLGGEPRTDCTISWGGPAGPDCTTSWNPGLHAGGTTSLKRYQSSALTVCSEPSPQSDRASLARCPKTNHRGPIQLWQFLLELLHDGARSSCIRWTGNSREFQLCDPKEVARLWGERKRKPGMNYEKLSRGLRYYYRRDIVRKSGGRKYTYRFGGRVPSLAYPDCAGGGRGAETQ
# Summary of the method: as §1
# ELF3 = biological target: T5, ELF3 (Homo sapiens, UniProt P78545 1-371); settings: protein: recombinant; tags: N-terminal GST; dsDNA, one strand shown
# T5 sequence: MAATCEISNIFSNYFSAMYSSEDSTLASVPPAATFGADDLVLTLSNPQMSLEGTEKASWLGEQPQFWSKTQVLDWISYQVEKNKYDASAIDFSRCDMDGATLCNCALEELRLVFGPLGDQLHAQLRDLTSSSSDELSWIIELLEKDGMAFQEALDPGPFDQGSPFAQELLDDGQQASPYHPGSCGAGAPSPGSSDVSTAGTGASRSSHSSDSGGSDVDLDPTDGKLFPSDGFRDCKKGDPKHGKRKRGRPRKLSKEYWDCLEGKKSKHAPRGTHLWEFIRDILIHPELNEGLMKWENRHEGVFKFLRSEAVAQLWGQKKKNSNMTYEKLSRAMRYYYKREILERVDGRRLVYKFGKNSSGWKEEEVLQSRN
# Summary of the method: as §1
# CRX = CRX (Homo sapiens, UniProt O43186 1-299); settings: protein: recombinant; tags: N-terminal GST; dsDNA, one strand shown
# Summary of the method: as §1
# ETV1 = ETV1 (Homo sapiens, UniProt P50549 1-477); settings: protein: recombinant; tags: N-terminal GST; dsDNA, one strand shown
# Summary of the method: as §1
# ERF = biological target: T6, ERF (Homo sapiens, UniProt P50548 1-548); settings: protein: recombinant; tags: N-terminal GST; dsDNA, one strand shown
# T6 sequence: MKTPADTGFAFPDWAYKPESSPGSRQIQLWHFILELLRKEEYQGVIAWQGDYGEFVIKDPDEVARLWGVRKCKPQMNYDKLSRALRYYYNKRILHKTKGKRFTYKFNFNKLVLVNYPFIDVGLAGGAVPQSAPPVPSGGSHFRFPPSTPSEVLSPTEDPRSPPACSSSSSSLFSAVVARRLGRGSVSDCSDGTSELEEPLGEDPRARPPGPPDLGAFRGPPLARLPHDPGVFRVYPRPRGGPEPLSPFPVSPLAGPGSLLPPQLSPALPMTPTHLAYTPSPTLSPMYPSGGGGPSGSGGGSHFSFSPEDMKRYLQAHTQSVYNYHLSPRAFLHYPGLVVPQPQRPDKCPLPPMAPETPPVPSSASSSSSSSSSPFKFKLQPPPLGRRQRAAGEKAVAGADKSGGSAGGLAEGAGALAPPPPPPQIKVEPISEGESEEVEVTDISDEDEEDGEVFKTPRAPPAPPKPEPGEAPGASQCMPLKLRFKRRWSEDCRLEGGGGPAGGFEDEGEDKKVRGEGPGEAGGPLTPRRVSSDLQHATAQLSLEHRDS
# Summary of the method: as §1
# ETV3L = biological target: T7, ETV3L (Homo sapiens, UniProt Q6ZN32 1-361); settings: protein: recombinant; tags: N-terminal GST; dsDNA, one strand shown
# T7 sequence: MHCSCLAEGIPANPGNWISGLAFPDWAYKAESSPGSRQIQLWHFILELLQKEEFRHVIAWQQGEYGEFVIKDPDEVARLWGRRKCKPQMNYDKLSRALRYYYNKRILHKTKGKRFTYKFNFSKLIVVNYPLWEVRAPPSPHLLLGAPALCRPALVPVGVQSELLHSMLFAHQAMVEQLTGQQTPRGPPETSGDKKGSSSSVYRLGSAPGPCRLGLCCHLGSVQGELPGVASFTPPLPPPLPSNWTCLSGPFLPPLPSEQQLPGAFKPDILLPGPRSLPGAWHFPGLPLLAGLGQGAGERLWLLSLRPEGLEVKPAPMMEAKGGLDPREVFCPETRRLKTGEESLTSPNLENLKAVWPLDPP
# Summary of the method: as §1
# ETS2 = biological target: T8, ETS2 (Homo sapiens, UniProt P15036 1-469); settings: protein: recombinant; tags: N-terminal GST; dsDNA, one strand shown
# T8 sequence: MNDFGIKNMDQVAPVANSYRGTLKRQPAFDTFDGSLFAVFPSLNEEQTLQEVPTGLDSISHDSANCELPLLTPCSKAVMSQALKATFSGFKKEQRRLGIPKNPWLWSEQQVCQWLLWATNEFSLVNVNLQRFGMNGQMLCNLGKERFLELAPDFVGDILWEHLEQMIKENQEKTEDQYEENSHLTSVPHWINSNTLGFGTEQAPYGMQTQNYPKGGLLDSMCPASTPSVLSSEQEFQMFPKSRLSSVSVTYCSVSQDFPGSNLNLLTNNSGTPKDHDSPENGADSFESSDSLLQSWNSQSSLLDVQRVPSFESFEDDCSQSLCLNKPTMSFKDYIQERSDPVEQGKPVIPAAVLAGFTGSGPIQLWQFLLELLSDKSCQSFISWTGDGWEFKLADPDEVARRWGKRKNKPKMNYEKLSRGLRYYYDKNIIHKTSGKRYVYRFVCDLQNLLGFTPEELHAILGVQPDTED
# Summary of the method: as §1
# SPDEF = biological target: T9, SPDEF (Homo sapiens, UniProt O95238 1-335); settings: protein: recombinant; tags: N-terminal GST; dsDNA, one strand shown
# T9 sequence: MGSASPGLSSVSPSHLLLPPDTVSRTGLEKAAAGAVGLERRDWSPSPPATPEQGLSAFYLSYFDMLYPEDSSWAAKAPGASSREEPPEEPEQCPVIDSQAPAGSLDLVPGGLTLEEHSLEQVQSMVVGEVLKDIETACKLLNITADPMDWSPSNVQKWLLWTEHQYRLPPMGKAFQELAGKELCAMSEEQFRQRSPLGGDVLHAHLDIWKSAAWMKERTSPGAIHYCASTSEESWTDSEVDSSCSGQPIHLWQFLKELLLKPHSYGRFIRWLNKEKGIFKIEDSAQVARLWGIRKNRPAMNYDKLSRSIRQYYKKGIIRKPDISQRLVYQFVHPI
# Summary of the method: as §1
# ETV7 = biological target: T10, ETV7 (Homo sapiens, UniProt Q9Y603 1-341); settings: protein: recombinant; tags: N-terminal GST; dsDNA, one strand shown
# T10 sequence: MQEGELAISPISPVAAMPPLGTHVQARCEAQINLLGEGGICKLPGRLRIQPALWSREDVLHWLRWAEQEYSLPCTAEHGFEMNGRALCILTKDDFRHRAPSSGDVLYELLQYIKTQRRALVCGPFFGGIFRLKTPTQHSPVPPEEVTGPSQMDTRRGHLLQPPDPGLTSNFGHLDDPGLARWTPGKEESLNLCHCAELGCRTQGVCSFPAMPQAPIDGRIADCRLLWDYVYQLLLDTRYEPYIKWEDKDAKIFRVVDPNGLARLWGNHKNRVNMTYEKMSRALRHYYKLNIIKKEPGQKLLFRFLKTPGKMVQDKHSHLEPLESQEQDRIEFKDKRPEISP
# Summary of the method: as §1
# ELF5 = biological target: T11, ELF5 (Homo sapiens, UniProt Q9UKW6-2 1-255); settings: protein: recombinant; tags: N-terminal GST; dsDNA, one strand shown
# T11 sequence: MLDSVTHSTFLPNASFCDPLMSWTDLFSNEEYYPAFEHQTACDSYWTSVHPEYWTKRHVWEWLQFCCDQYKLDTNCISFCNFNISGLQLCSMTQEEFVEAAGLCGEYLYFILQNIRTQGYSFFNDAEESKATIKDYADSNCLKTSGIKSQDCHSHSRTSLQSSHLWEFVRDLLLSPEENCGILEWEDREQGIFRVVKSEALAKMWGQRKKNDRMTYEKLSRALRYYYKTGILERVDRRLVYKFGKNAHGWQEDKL
# Summary of the method: as §1
# ETV3 = biological target: T12, ETV3 (Homo sapiens, UniProt P41162-2 1-143); settings: protein: recombinant; tags: N-terminal GST; dsDNA, one strand shown
# T12 sequence: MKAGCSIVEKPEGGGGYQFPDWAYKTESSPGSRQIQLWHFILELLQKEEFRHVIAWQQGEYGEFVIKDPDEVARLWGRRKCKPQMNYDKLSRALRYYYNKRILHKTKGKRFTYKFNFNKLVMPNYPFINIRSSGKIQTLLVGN
# Summary of the method: as §1
# ETV6 = ETV6 (Homo sapiens, UniProt P41212 1-452); settings: protein: recombinant; tags: N-terminal GST; dsDNA, one strand shown
# Summary of the method: as §1
# ELF4, sequence (Q99607 whole entry): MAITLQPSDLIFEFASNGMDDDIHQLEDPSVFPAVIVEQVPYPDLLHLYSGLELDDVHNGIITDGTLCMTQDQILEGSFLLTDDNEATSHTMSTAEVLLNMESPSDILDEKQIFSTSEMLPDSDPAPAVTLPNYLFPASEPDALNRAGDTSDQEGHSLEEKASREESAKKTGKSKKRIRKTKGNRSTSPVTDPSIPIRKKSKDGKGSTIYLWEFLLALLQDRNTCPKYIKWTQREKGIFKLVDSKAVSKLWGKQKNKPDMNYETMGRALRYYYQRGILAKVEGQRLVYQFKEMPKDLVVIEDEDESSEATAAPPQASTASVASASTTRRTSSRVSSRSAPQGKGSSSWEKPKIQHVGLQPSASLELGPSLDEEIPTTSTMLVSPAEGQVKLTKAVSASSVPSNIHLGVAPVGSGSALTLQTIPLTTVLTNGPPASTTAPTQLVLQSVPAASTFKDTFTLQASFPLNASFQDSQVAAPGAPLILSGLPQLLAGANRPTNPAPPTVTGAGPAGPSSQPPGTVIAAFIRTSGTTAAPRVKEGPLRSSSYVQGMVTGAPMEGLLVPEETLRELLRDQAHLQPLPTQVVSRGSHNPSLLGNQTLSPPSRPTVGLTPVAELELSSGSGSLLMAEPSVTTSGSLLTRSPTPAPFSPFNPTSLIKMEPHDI
# ETV1, sequence (P50549 whole entry): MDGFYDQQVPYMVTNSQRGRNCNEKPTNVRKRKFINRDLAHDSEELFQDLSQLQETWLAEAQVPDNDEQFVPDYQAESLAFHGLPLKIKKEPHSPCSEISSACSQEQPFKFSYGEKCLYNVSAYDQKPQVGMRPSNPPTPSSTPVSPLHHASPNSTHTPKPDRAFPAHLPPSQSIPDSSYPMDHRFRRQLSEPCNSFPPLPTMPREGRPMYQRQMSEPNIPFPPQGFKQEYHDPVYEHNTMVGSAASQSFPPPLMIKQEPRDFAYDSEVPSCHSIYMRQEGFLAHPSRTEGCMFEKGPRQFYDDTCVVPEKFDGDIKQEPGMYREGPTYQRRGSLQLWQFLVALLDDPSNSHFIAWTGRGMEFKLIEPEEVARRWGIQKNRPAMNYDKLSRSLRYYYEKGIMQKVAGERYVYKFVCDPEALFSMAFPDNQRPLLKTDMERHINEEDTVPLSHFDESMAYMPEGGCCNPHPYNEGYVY
# ETV5, sequence (P41161 whole entry): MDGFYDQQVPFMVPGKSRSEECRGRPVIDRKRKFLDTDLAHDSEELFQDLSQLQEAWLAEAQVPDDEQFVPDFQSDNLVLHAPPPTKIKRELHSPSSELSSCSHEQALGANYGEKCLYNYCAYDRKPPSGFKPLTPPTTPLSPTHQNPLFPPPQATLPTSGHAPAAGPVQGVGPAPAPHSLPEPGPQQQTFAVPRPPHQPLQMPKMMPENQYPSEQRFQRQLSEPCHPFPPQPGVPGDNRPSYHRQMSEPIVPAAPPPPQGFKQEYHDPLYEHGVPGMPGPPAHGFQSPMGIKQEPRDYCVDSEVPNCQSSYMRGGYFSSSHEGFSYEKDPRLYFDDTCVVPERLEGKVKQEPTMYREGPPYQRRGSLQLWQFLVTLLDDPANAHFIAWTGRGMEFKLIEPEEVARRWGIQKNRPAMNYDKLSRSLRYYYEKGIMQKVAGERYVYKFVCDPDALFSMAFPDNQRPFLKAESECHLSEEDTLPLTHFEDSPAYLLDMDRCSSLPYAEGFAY
# ETV6, sequence (P41212 whole entry): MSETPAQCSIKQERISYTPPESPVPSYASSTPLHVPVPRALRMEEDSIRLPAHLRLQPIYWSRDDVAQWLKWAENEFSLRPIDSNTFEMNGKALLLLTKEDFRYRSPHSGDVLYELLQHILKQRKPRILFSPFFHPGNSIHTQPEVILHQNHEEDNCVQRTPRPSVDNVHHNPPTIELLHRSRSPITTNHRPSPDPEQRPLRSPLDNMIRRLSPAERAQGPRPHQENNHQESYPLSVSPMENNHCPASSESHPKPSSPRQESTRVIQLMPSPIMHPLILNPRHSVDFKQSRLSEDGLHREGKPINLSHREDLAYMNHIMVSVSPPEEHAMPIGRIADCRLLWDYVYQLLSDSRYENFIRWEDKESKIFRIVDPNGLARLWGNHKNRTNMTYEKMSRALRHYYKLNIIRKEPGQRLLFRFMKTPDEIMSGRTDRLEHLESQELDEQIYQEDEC
# CRX, sequence (O43186 whole entry): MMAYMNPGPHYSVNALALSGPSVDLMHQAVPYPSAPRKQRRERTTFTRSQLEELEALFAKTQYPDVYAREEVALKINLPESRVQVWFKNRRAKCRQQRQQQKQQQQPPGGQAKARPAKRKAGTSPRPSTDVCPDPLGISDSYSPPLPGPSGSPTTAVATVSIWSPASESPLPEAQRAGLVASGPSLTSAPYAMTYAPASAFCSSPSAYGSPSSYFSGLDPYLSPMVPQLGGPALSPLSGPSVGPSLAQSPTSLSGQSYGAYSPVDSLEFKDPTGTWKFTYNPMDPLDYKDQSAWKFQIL
# HSF1, sequence (Q00613 whole entry): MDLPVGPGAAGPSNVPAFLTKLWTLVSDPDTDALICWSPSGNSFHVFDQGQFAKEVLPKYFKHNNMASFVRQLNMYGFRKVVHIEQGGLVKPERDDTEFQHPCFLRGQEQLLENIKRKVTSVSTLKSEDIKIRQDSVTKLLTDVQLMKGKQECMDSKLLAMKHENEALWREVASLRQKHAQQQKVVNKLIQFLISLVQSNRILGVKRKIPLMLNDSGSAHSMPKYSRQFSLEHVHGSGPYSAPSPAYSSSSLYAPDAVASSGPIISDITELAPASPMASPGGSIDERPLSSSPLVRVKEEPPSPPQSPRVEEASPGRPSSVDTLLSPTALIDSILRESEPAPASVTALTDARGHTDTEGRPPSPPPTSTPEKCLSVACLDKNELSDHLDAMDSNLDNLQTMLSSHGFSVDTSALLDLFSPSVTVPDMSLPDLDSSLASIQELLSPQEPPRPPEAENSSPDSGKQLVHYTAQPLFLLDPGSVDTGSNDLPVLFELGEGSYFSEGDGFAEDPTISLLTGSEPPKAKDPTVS
sequence,measurement,setting,value
CTCGAG,binding signal,FEV,"1.2 fold enrichment (6-mer frequency, TF over GST control)"
same,binding signal,ETV5,"1.26 fold enrichment (6-mer frequency, TF over GST control)"
same,binding signal,HSF1,"2 fold enrichment (6-mer frequency, TF over GST control)"
same,binding signal,SPIC,"1.44 fold enrichment (6-mer frequency, TF over GST control)"
same,binding signal,ELF4,"1.34 fold enrichment (6-mer frequency, TF over GST control)"
same,binding signal,ELK4,"1.31 fold enrichment (6-mer frequency, TF over GST control)"
same,binding signal,ETV2,"1.64 fold enrichment (6-mer frequency, TF over GST control)"
same,binding signal,ELF3,"1.3 fold enrichment (6-mer frequency, TF over GST control)"
same,binding signal,CRX,"1.26 fold enrichment (6-mer frequency, TF over GST control)"
same,binding signal,ETV1,"1.2 fold enrichment (6-mer frequency, TF over GST control)"
same,binding signal,ERF,"1.29 fold enrichment (6-mer frequency, TF over GST control)"
same,binding signal,ETV3L,"1.25 fold enrichment (6-mer frequency, TF over GST control)"
same,binding signal,ETS2,"1.17 fold enrichment (6-mer frequency, TF over GST control)"
same,binding signal,SPDEF,"1.16 fold enrichment (6-mer frequency, TF over GST control)"
same,binding signal,ETV7,"1.36 fold enrichment (6-mer frequency, TF over GST control)"
same,binding signal,ELF5,"1.16 fold enrichment (6-mer frequency, TF over GST control)"
same,binding signal,ETV3,"1.16 fold enrichment (6-mer frequency, TF over GST control)"
same,binding signal,ETV6,"1.32 fold enrichment (6-mer frequency, TF over GST control)"
